Molecules are shown by their SMILES. Several values for one entry are separate records, joined by “and”; a condition that tells them apart may be missing. Identical values can stand only once. Inconclusive results are not listed. A number with no mark means an inactive call. Activity calls are given as the source filed them. Calls follow the shape of the dose curve; as a rule, active = well fitted cell-killing curve with a large enough effect in the repeat runs; inconclusive = weak or mixed curves; inactive = flat fitted curve, though single readings scatter.
% is scaled to controls: 0 for no effect and ±100 for the full control effect; potency is read from the fitted curve at half-maximal effect.

This assay is described as follows: qHTS assay to identify small molecule antagonists of the estrogen receptor beta (ER-beta) signaling pathway - cell viability counter screen (AID 1259382). Also: nearly all actives have a fitted effect of over 55% in size. The note with it: ER-beta-UAS-bla HEK293T viability, CellTiter-Glo luminescence, 16 h; series mostly up to 92.4 µM; activity change, negative = cytotoxicity: at the top concentration. The text has this:
U.S. Tox21 Program National Center for Advancing Translational Sciences [NCATS] NIH Chemical Genomics Center [NCGC] U.S. Environmental Protection Agency [EPA] National Institutes of Environmental Health Sciences [NIEHS] National Toxicology Program [NTP] U.S. Food and Drug Administration [FDA] Tox21 Assay Overview: Estrogen receptor (ER), a nuclear hormone receptor, plays an important role in development, metabolic homeostasis and reproduction. Two subtypes of ER, ER-alpha and ER-beta, have similar expression patterns with some uniqueness in both types. Endocrine disrupting chemicals (EDCs) and their interactions with steroid hormone receptors like ER causes disruption of normal endocrine function. To identify the compounds that inhibit ER signaling, an ER-beta-UAS-bla GripTite cell line (Life Technologies, Madison, WI, USA) containing a beta-lactamase reporter gene under the control of an UAS response element was used to screen Tox21 10K compound library. The cytotoxicity of the Tox21 compound library against the ER-beta-bla cell line was tested in parallel by measuring the cell viability using CellTiter-Glo assay in the same wells.
Tox21 Assay Protocol Summary: ER-beta-UAS-bla HEK293T cells were dispensed at 2,000 cells/4 uL of assay medium containing 2% charcoal stripped FBS per well into black wall/clear-bottom 1536-well plates using a Multidrop Combi (ThermoFisher Scientific, Waltham, MA) dispenser. After the assay plates were incubated at a 37C and 5% CO2 for 6 hr, 23 nL of compounds dissolved in DMSO, positive controls or DMSO only was transferred to the assay plate by a Pintool station (Kalypsys, San Diego, CA), followed by addition of 1 uL (1nM as final concentration) of 17-beta-estradiol (E2) in assay medium using a Flying Reagent Dispenser (FRD, Aurora Discovery, San Diego, CA). The plates were incubated at 37C and 5% CO2 for 16 hr. Then 1 uL of LiveBLAzer B/G FRET substrate was added using a Flying Reagent Dispenser, the plates were incubated at room temperature for 2 hours, and fluorescence intensity was measured by an Envision plate reader (PerkinElmer, Shelton, CT). For cell viability readout that measures cytotoxicity, 4 uL/well of CellTiter-Glo reagent was added into the assay plates using a FRD. After 30 min incubation at room temperature, the luminescence intensity in the plates was measured using a ViewLux (PerkinElmer) plate reader.
Regarding `CCCC(=O)OC(C)(C)Cc1ccccc1`, the “activity change, negative = cytotoxicity” value is 1.27%.
Still for that read-out and setting: the figure for `CC1(C)[C@@H](O)CC[C@]2(C)[C@H]3C(=O)C=C4[C@@H]5C[C@@](C)(C(=O)O)CC[C@]5(C)CC[C@@]4(C)[C@]3(C)CC[C@@H]12` is -16.8%; for `Cc1ccc(O)c(O)c1` it is -21.1%; for `OC[C@H]1O[C@H](O[C@H]2O[C@H](CO)[C@@H](O)[C@H](O)[C@H]2O)[C@H](O)[C@@H](O)[C@@H]1O` it is 4.17%.
Consider `CCC(=O)OC(=O)CC`, for which the “activity change, negative = cytotoxicity” value is -3.49%.
On to `CN1CCN(Cc2cc(-c3ccc4[nH]c(=O)oc4c3)co2)[C@@H](c2ccc(F)cc2)C1`, for which the “activity change, negative = cytotoxicity” value was -16.5%.
For the compound `OCCN1CCN(CCCN2c3ccccc3Sc3ccc(C(F)(F)F)cc32)CC1`, the Potency was 21.1 µM (active).
Turning to `O=S(=O)(O)c1ccc(Nc2nc(Nc3ccc(/C=C/c4ccc(Nc5nc(Nc6ccc(S(=O)(=O)O)cc6)nc(N(CCO)CCO)n5)cc4S(=O)(=O)O)c(S(=O)(=O)O)c3)nc(N(CCO)CCO)n2)cc1`, the “activity change, negative = cytotoxicity” value was 4.39% [at 42.5 µM].
`CC1(C)CCC[C@]2(C)[C@H]3CCO[C@]3(C)CC[C@@H]12`: the “activity change, negative = cytotoxicity” value was 5.54%.
As to `c1ccc(C(O[C@@H]2CCCN(CCc3ccc4c(c3)OCO4)C2)c2ccccc2)cc1`, the “activity change, negative = cytotoxicity” value was -17.6%.
On to `CC(C)Cn1cnc2c(N)nc3ccccc3c21`, for which the activity change, negative = cytotoxicity is -2.67% [at 19 µM].
Take `Oc1ccccc1O`: the “activity change, negative = cytotoxicity” value is -5.69%.
`O=C(O)CN(CCN(CC(=O)O)CC(=O)O)CC(=O)O`: the activity change, negative = cytotoxicity was 2.74% [at 3.27 µM].
Consider `CCCCCCC1CCCC(=O)O1` (stereo not given), for which the “activity change, negative = cytotoxicity” value was -14.2%.
For the compound `O[C@@H]([C@H](O)[C@H](O)CBr)[C@H](O)CBr`, the “activity change, negative = cytotoxicity” value is 1.01%.
As to `C/C=C/C=C/COC(=O)C(C)C`, the “activity change, negative = cytotoxicity” value is -4.26%.
Still for that read-out and setting: the figure for `CCn1c2ccccc2c2cc([N+](=O)[O-])ccc21` is 0.396%; for `C=C(C)c1cccc(C(=C)C)c1` it is 2.98%.
Still for that read-out and setting: as for `C=CC(C)(CCC=C(C)C)OC=O` (stereo not given), the figure is 2.47%.
In the case of `Cl[Si](Cl)(c1ccccc1)c1ccccc1`, the “activity change, negative = cytotoxicity” value is -2.47%.
Same read-out and setting: the figure for `CC/C=C\CCCCCO` is -2.22%.
Regarding `CCCCCC/C=C\CCCCCCCC(=O)O`, the “activity change, negative = cytotoxicity” value was 3.29%.
Turning to `O=C(c1ccc(O)c(O)c1)c1ccc(O)cc1O`, the “activity change, negative = cytotoxicity” value was 5.39%.
Same read-out and setting: as for `COC(=O)C1=C(C)NC(C)=C(C(=O)OCCN2CCN(C(c3ccccc3)c3ccccc3)CC2)C1c1cccc([N+](=O)[O-])c1` (stereo not given), the figure is -8.48% [at 42.5 µM].
On the same count and under the same terms, the figure for `C#Cc1ccc(-c2ccccc2F)cc1` is 4.44% [at 42.5 µM].
In the case of `COC1=C(OC)C(=O)C(CCCCCCCCCCO)=C(C)C1=O`, the Potency was 23.7 µM (active).
Consider `Cc1ccc(C(C)C)cc2c(C)ccc1-2`, for which the “activity change, negative = cytotoxicity” value was 2.17% [at 42.5 µM].
In the case of `CC(C)(C)NSc1nc2ccccc2s1`, the “activity change, negative = cytotoxicity” value was 0.448%.
On the same count and under the same terms, as for `CCCCOC(=O)CC`, the figure is 2.13%.
As for `O=C(Nc1ccc2c(O)c(N=Nc3ccc(N=Nc4ccc(S(=O)(=O)O)cc4)cc3)c(S(=O)(=O)O)cc2c1)c1ccccc1`, the “activity change, negative = cytotoxicity” value was -4.26%.
The same measure, in the same setting: as for `CCCCNS(=O)(=O)c1ccc(C)cc1`, the figure is 3.81%; as for `CC[N+](CC)(CC)CCOC(=O)C(C1CCCC1)C1CCCC1`, -12.8% [at 42.5 µM]; as for `C=Cc1ccccc1C=C`, -2.99% [at 240 µM].
For the compound `CN(C)c1ccc(C(=C2C=CC(=[N+](C)C)C=C2)c2ccc(N(C)C)cc2)cc1`, the Potency is 21.6 µM (active) and 27.3 µM (active) and 13.3 µM (active).
As to `CCC(COC(=O)CCS)(COC(=O)CCS)COC(=O)CCS`, the “activity change, negative = cytotoxicity” value was -5.84%.
The same measure, in the same setting: the figure for `CCC(=O)C(=O)CC` is -1.96%; for `C=CC(=O)Nc1cc2c(Nc3ccc(F)c(Cl)c3)ncnc2cc1OCCCN1CCOCC1` it is -20.9% [at 42.5 µM]; for `C[Si](Cl)(c1ccccc1)c1ccccc1` it is -0.698%.
With `CCO[C@@H]1O[C@H](C(COCc2ccccc2)OCc2ccccc2)[C@H](OCc2ccccc2)[C@H]1O` (stereo not given in full), the “activity change, negative = cytotoxicity” value is -14.6% [at 42.5 µM].
With `CC(=O)OCC=C(C)C`, the “activity change, negative = cytotoxicity” value was 3.42% [at 42.5 µM].
